ELG1 genotoxic – induces genotoxicity in HEK293T cells with luciferase-tagged ELG1. HEK293T ELG1-luciferase reporter, luminescence, 16 h. Potency, µM (highest dose often 46 µM), hits mostly activators. 330,000 compounds, 1.3% hits; also: nearly all actives have a fitted effect of over 60% in size
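HEK293T cells expressing luciferase-tagged ELG1 were treated with compound or DMSO for 16 hr at 37°C. Luciferase activity was then read after 30 min with ONE-Glo at room temperature; rising signal flags genetic stress.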
NPC1 promoter act – activators of NPC1 promoter | 320,000 compounds, 2.4% hits | Huh7 NPC1 promoter luciferase reporter, 24 h | Potency, µM (series often up to 9.22 µM), usual class: activators; also: nearly all actives have a fitted effect of over 60% in size
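Huh7 reporter cells (NPC1 promoter driving luciferase) are dosed with compound for 24 h at 37 °C, 5% CO2; luciferase detection reagent is then added and luminescence measured after 10 min at ambient temperature.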
FLuc counter – inhibits or activates purified firefly luciferase, miR-21 counter-screen; 360,000 compounds, 6.9% hits; P08659; purified FLuc, Km substrates, luminescence inhibition; Potency, µM (titrated, usually from 57.5 µM), hits mostly inhibitors; also: nearly all actives have a fitted effect of over 55% in size
Target sequence (P08659 whole entry, looked up): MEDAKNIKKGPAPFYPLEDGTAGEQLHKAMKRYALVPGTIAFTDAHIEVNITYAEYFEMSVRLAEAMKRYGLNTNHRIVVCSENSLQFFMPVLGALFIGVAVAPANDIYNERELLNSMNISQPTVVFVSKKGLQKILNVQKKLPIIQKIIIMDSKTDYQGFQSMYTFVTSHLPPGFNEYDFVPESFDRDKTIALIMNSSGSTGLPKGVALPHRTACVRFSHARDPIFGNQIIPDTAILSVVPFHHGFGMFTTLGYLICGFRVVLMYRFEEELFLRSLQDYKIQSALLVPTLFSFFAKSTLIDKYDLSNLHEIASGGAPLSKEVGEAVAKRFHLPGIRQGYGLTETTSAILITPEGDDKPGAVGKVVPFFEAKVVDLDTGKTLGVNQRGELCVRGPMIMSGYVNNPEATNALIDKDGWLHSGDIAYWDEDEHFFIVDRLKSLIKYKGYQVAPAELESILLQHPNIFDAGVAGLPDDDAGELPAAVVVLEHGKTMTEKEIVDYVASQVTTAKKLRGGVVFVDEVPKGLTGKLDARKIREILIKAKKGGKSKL
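Purified P. pyralis luciferase (10nM final) with 10uM D-luciferin and 10uM ATP (Km levels) in 50mM Tris acetate pH 7.5, 10mM Mg acetate, 0.01% Tween-20, 0.05% BSA; qHTS 6-point titration, ~60 µM downward; luminescence read.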
SMN2 splice enh – SMN2 splice variant enhancement. HEK293 SMN2-luciferase splicing reporter, luminescence, 30-36 h. Potency, µM (titrated, usually from 46.1 µM), actives largely listed as activators. 210,000 compounds, 2.8% hits; also: nearly all actives have a fitted effect of over 55% in size
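HEK293 cells carry an SMN2 […]–luciferase reporter in which exon 7 inclusion puts luciferase in frame. Cells were plated 10-12 h before compound addition, then incubated 30-36 h at 37C. ONE-Glo luminescence was read; sodium butyrate at 4.5 mM final served as control.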
Rab9 prom act – activates the Rab9 promoter | Huh7 Rab9 promoter-luciferase reporter, luminescence, 24 h | Potency, µM (series often up to 9.22 µM), usual class: activators | 320,000 compounds, 2.8% hits; also: nearly all actives have a fitted effect of over 60% in size
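Promoter activation is measured as luciferase luminescence in Huh7 cells stably transfected with a Rab9 promoter–luciferase construct, following 24 h compound exposure at 37 °C and 10 min reagent incubation at ambient temperature.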
Luc counter – Kinase-Glo luciferase inhibition (counter-screen); Kinase-Glo luciferase, ATP luminescence, 8 min; Potency, µM (titrated, usually from 38.3 µM), actives largely listed as inhibitors; 200,000 compounds, 0.28% hits; also: nearly all actives have a fitted effect of over 60% in size
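Light output from Kinase-Glo luciferase with luciferin and 10 uM ATP in 50 mM imidazole pH 7.2, KCl, MgCl2, Tween 20, BSA; compound pin-delivered, 8-min ambient incubation, then luminescence read.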
Numbers stand for hits; 0 = inactive; ? = inconclusive; - = not tested or not shown; [ ] = dose if it differs, or a comment. Most compounds without a hit are left out; they make up all but 7.5% or so of the library. Calls follow the shape of the dose curve; as a rule, active = well fitted curve in the direction sought with a large enough effect; inconclusive = small, poorly fitted or top-dose-only effect, or another doubt; inactive = no such curve, though single readings can be large; an effect the other way counts as inactive or inconclusive.

SMILES | ELG1 genotoxic | NPC1 promoter act | FLuc counter | SMN2 splice enh | Rab9 prom act | Luc counter
CCOC(=O)Cc1csc(NC(=O)CSc2ncnc3c2cnn3-c2ccc(OC)cc2)n1 | 0 | 0 | 8.49µM | 0 | 0 | 0
COc1cccc(C(=O)NC2CCCC2)c1 | 0 | 0 | 0 | 0 | 0 | 0
COc1ccccc1/C=C/c1ccc2cccc(O)c2n1 | 21µM | ? | 4.8µM | - | ? | -
CC(=O)Nc1c(C(=O)Nc2ccc3c(c2)OCO3)oc2ccccc12 | ? | 2.8µM | 11µM | - | 2.5µM | -
Cc1ccc(C(=O)Nc2nc(C)c(C(=O)N(C)C)s2)o1 | ? | 0 | ? | - | ? | -
CS(=O)(=O)N(CC(=O)Nc1ccc(Br)cc1)C1CCCCC1 | 0 | 0 | 0 | - | 0 | -
Cc1ccc(C)c(Nc2nc(-c3cccnc3)cs2)c1 | 0 | 0 | ? | - | 0[1.84 µM] | -
Nc1cccc(-c2cn3ccsc3n2)c1 | - | - | 21µM | - | - | -
CCOC(=O)COc1ccccc1/C=C1/NC(=O)NC1=O | 0 | 0 | 0 | 0 | 0 | 0
COc1ccc(-c2cc(C(=O)N3CCCc4ccccc43)no2)cc1 | 0 | ? | 6µM | 0 | ? | 0
Cc1ccsc1C(=O)NC(C)c1ccccc1 (stereo not given) | 0 | 0 | 0 | - | 0 | -
COc1ccccc1NC(=O)CSc1nnc(-c2ccoc2C)n1C | 0 | 0 | 0 | - | 0 | -
O=C(COC(=O)C12CC3CC(CC(O)(C3)C1)C2)NCCc1ccc(Cl)cc1 | 0 | 0 | 0 | 0 | 0 | 0
Cc1cc(NC(=O)c2ccc3c(c2)C(=O)N(C(C)(C)C)C3=O)no1 | ? | 0 | 0 | - | ? | -
CSCc1c(C(=O)Nc2ccc(N3CCOCC3)cc2)oc2ccccc12 | 0 | 0 | 0 | 0 | 0 | 0
CCCc1ccc(-c2ccc(C(=O)O)cc2)nc1 | ? | ? | 1.5µM | 2.5µM | 0.4µM | 0
CCc1ccc(-c2nc3cc(NC(=O)c4ccc(C)c(C)c4)ccc3o2)cc1 | - | - | 0 | 0 | - | -
CCn1c(CN2CCN(C(c3ccccc3)c3ccccc3)CC2)nc2c1c(=O)n(C)c(=O)n2C | 0 | 0 | 0 | - | 0 | -
CCOC(=O)N1CCN(c2ccc(S(=O)(=O)N3CCOCC3)cn2)CC1 | 0 | - | - | - | - | -
O=C(OCc1c(-c2ccccc2)ncc2ccccc12)N1CCOCC1 | 0 | 0 | 2.7µM | - | 0 | -
O=C(NCCc1ccccn1)c1ccc(OC2CCN(CCc3ccccc3)CC2)cc1 | ? | 3.16µM | 19µM | - | 2.82µM | -
Cc1ccc(S(=O)(=O)N[C@@H](C)C(=O)OCC(=O)N2c3ccccc3NC(=O)C2(C)C)cc1 | 0 | 0 | 0 | - | 0 | -
CCc1nnc(NC(=O)CSc2nc(C)cc(C)c2C#N)s1 | ? | ? | ? | 11µM | 0.5µM | 0
O=C(Nc1ccc(S(=O)(=O)N2CCCCC2c2cccnc2)cc1)c1ccc(Br)cc1 (stereo not given) | - | - | 0 | - | - | -
O=C(NC(=S)Nc1ccccc1O)c1ccc(Cl)cc1Cl | ? | ? | 19µM | 0 | ? | 0
SMILES | ELG1 genotoxic | NPC1 promoter act | FLuc counter | SMN2 splice enh | Rab9 prom act | Luc counter
CCC(C)NC(=O)Cc1c(C)c2cc3c(cc2oc1=O)OC(C)(C)CC3 (stereo not given) | 0 | ? | ? | - | 4µM | -
O=c1cccc2n1Cc1cc3ccccc3nc1-2 | 21µM | 3.2µM | 19µM | 13µM | 2.8µM | 0
COc1ccc(-c2csc(NC(=O)COC(=O)C3=COCCO3)n2)cc1 | 0 | 3.5µM | 0 | 14µM | 4µM | 0
COc1cccc(/C=C/C(=O)NNC(=O)c2ccncc2)c1OC | 0 | 0 | 21µM | - | 0 | -
O=C(/C=C/c1ccccc1)c1ccc2c(c1)OCO2 | ? | ? | 2.1µM | - | ? | -
O=C(N/N=C/c1ccncc1)c1ccccc1 | 0 | 0 | ? | 0 | 0 | 0
CCCN1C(=O)c2cc(C(=O)NC3CCCCCC3)ccc2C1O (stereo not given) | 9.2µM | 2µM | 13.5µM | 10µM | 2.24µM | 0
O=C(c1cc(-c2cccc(Cl)c2)on1)N1CCCCCC1 | 21µM | 2.5µM | 11µM | - | 2.8µM | -
O=C(N/N=C/C1CCCCC1)c1ccccn1 | ? | 0 | 13.5µM | 0 | 0 | 0
O=S(=O)(NC1c2cccc3cccc(c23)C1N1CCNCC1)c1ccc(Cl)cc1 (stereo not given) | 0 | 0 | 0 | 0 | 0 | 0
Cc1ccc2c(c1)sc(=NC(=O)C1CC1)n2C | ? | 2.5µM | 8.5µM | - | 3.5µM | -
C/C(=N\NC(=O)c1ccccc1F)c1ccc(C#N)cc1 | ? | ? | ? | ? | 3.98µM | 0
CN(/N=C/c1c[nH]c2ccccc12)c1cnn(-c2ccc(F)c(Cl)c2)c(=O)c1Cl | 0 | 0 | 13µM | 0 | 0 | 0
COC(=O)c1ccc(N=NNc2cccc(Br)c2)cc1 | ? | 1.3µM | 7.6µM | 5µM | 1.3µM | 0
O=C(NCCSCc1ccco1)Nc1ccc(Cl)cc1 | - | - | 11µM | ? | - | 0
O=[N+]([O-])c1ccc(S(=O)(=O)N2CCN(c3ccc(N4CCOCC4)nn3)CC2)cc1 | 0 | 0 | 0 | - | 0 | -
CCOC(OCC)P(=O)(O)CCCNCc1ccc(Cl)c(Cl)c1 | - | - | - | 0 | - | 0
Cc1cc(C)cc(N(CC(=O)N2CCCCCC2)S(C)(=O)=O)c1 | 0 | 0 | 0 | - | 0 | -
CCOc1ccc(Nc2cc3n(c(=O)n2)CCc2cc(OC)c(OC)cc2-3)cc1 | ? | 0 | 13µM | - | 0[1.84 µM] | -

Compound activity from PubChem BioAssay.
